Data reported in the supplement of paper PMC10981050.
Counter-ions that a name gives are not always drawn.

The molecules below were run on MOLM14 (assay: cell viability relative to vehicle control; higher = less cytotoxic). Details: 10 µM; SRSF2 genotype: SRSF2 P95H/wt.
In short: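 After removal of identity-inconsistent compounds, the Selleck bioactive, kinase and epigenetic probe libraries were screened on CRISPR-edited mutant clones and isogenic wild-type clones of four leukaemia lines. Plates were 384-well, each well holding 2000 cells in 50 µL medium and receiving a single 10 µM acoustically dispensed dose. CellTiter-Glo luminescence was read 48 h later, after the supernatant was taken off. Genedata Screener was used to express viability as percent of the on-plate vehicle control.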
For O=C(Nc1cc(Cl)cc2c1[nH]c1cnccc12)c1cccnc1, the cell viability was 85.2%. Cc1cc(-c2ccc(/N=N/c3ccc4c(S(=O)(=O)O)cc(S(=O)(=O)O)c(N)c4c3O)c(C)c2)ccc1/N=N/c1ccc2c(S(=O)(=O)O)cc(S(=O)(=O)O)c(N)c2c1O [Evans Blue] was tested, and the cell viability was 67.4%. COc1cc(N2CCN(C)CC2)ccc1Nc1ncc2c(n1)N(C)c1ccccc1C(=O)N2 gave a cell viability of 78.1%. In the case of COc1cc2c(cc1OC)-c1cc3ccc(OC)c(OC)c3c[n+]1CC2 [Palmatine chloride], the cell viability was 82.6%. Work on C[C@H]1CO[C@@H]2Cn3cc(C(=O)NCc4ccc(F)cc4F)c(=O)c(O)c3C(=O)N12 yielded a cell viability of 92.8%. Molecule CN(C)CCc1c[nH]c2ccc(Cn3cncn3)cc12 [Rizatriptan Benzoate (Maxalt)] has a cell viability of 86.7%. Cc1ccc(NC(=O)C2(c3ccc4c(c3)OC(F)(F)O4)CC2)nc1-c1cccc(C(=O)O)c1 [VX-809 (Lumacaftor)] was tested, and the cell viability was 109%. C=CC(=O)Nc1cccc(Nc2nc(Nc3ccc(Oc4ccnc(C(=O)NC)c4)cc3)ncc2F)c1 showed a cell viability of 53.1%. Cc1cc(Nc2ncc(Cl)c(Nc3ccccc3S(=O)(=O)C(C)C)n2)c(OC(C)C)cc1C1CCNCC1 [Ceritinib (LDK378)] gave a cell viability of 0.06%. For C[C@@H](Oc1cc(-n2cnc3ccc(CN4CCN(C)CC4)cc32)sc1C(N)=O)c1ccccc1C(F)(F)F, the cell viability was 16.8%. In the case of CC(C)c1onc(-c2c(Cl)cccc2Cl)c1COc1ccc(/C=C/c2cccc(C(=O)O)c2)c(Cl)c1, the cell viability was 95.5%. C[C@@H]1O[C@@H](O[C@H]2[C@H](Oc3cc(O)c(C(=O)CCc4ccc(O)cc4)c(O)c3)O[C@H](CO)[C@@H](O)[C@@H]2O)[C@H](O)[C@H](O)[C@H]1O [Naringin Dihydrochalcone (Naringin DC)] gave a cell viability of 98.4%. CC(=O)[C@H]1CC[C@H]2[C@@H]3CCC4=CC(=O)CC[C@]4(C)[C@H]3CC[C@]12C [Progesterone (Prometrium)] showed a cell viability of 75%. CCOc1cc(C=O)ccc1OC(C)=O [Ethyl vanillin acetate] was tested, and the cell viability was 96.4%. In the case of Clc1ccc(CSC(Cn2ccnc2)c2ccc(Cl)cc2Cl)cc1 (stereo not given) [Sulconazole Nitrate], the cell viability was 45.7%. Cc1[nH]c(/C=C2\C(=O)Nc3ccc(S(=O)(=O)Cc4c(Cl)cccc4Cl)cc32)c(C)c1C(=O)N1CCC[C@@H]1CN1CCCC1 was tested, and the cell viability was 42%. CN(C)CCCC1(c2ccc(F)cc2)OCc2cc(C#N)ccc21 (stereo not given) [Citalopram HBr] gave a cell viability of 91.5%. With Cc1cc(Nc2cc(N)ncn2)c(=O)n2c1C(=O)NC21CCCCC1 the cell viability was 83.5%. With COc1ccc2c(c1O)-c1c(O)c(OC)cc3c1[C@H](C2)[N+](C)(C)CC3 [Magnoflorine] the cell viability was 99.3%. For CN1CCN(c2ccc(Nc3cc(-c4cccc(-n5ccc6cc(C7CC7)cc(F)c6c5=O)c4CO)cn(C)c3=O)nc2)CC1, the cell viability was 0.81%. In the case of Cc1cccc(C)c1N(CC(=O)Nc1ccc(-c2ncon2)cc1)C(=O)C1CCS(=O)(=O)CC1 [Amenamevir], the cell viability was 96.4%. O=C1C[C@@H]2[C@@H](CO)[C@H](O)C[C@@H]2O1 [Corey Lactone Diol] gave a cell viability of 102%. CC(=O)/N=c1/sc(S(N)(=O)=O)nn1C [Methazolamide] showed a cell viability of 98.5%. O=C(NCc1ccncc1)C12CC3CC(C1)CC(c1ccc(Cl)cc1)(C3)C2 was tested, and the cell viability was 61%. In the case of COc1cc2c(=O)c(-c3ccc(O)cc3)coc2cc1O[C@@H]1O[C@H](CO)[C@@H](O)[C@H](O)[C@H]1O [Glycitin], the cell viability was 97.1%. With O=c1cc(-c2ccccc2)oc2c1ccc1ccccc12 [alpha-Naphthoflavone] the cell viability was 117%. With CC(CN(C)C)Oc1nc(Nc2cc3cccc(Cl)c3cn2)cnc1C#N (stereo not given) the cell viability was 15.7%. C[C@@H](Oc1ccc2[nH]nc(/C=C/c3cnn(CCO)c3)c2c1)c1c(Cl)cncc1Cl was tested, and the cell viability was 0.8%. C1=N/C2=N/c3ccc(OCCN4CCCC4)c(c3)COC/C=C/COCc3cccc(c3)C(=C1)N2 [Pacritinib (SB1518)] gave a cell viability of 0.21%. For C[C@H]1C[C@H]2[C@@H]3CCC4=CC(=O)C=C[C@]4(C)[C@@]3(F)[C@@H](O)C[C@]2(C)[C@@]1(O)C(=O)CO [Betamethasone (Celestone)], the cell viability was 92.8%. OCCN(CCO)c1nc(N2CCCCC2)c2nc(N(CCO)CCO)nc(N3CCCCC3)c2n1 [Dipyridamole (Persantine)] showed a cell viability of 111%. CCOc1ccccc1OC(c1ccccc1)C1CNCCO1 (stereo not given) [Reboxetine mesylate] was tested, and the cell viability was 92.2%. CC(C)n1nccc1-c1ncccc1COc1cccc(O)c1C=O [Voxelotor(GBT440, GTx011)] gave a cell viability of 85.8%. In the case of Cc1ccc(N(CC2=NCCN2)c2cccc(O)c2)cc1 [Phentolamine Mesylate], the cell viability was 102%. Molecule O=C(NO)c1cccc(C(=O)NCCc2ccccc2)c1 has a cell viability of 89.6%. O=c1ccn(C2OC(CO)C(O)C2O)c(=O)[nH]1 (stereo not given) gave a cell viability of 100%. CC1(C)S[C@@H]2[C@H](NC(=O)[C@H](N)c3ccccc3)C(=O)N2[C@H]1C(=O)OCOC(=O)[C@@H]1N2C(=O)C[C@H]2S(=O)(=O)C1(C)C [Sultamicillin] gave a cell viability of 97.2%. Molecule Cc1cc(OCCCS(C)(=O)=O)cc(C)c1-c1cccc(COc2ccc3c(c2)OC[C@H]3CC(=O)O)c1 has a cell viability of 94.3%. In the case of CCCC1O[C@@H]2C[C@H]3[C@@H]4CCC5=CC(=O)C=C[C@]5(C)[C@H]4[C@@H](O)C[C@]3(C)[C@]2(C(=O)CO)O1 (stereo not given in full) [Budesonide], the cell viability was 86.1%. CC(C)n1nc(-c2ccc(NC(=O)Nc3cc(C(F)(F)F)ccc3F)cc2)c2c(N)ncnc21 gave a cell viability of 1.98%.
